Results as given in PubChem BioAssay.
The source made the active and inactive calls.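 Rule for the calls, unless noted: active = fluorescence slope higher than the sample average by over 3 SD (cut at about -0.22 in these data, passing the limit was not always enough); inactive = the rest.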

Legend:
[1] = target: Voltage-gated potassium channel subunit beta-2 (Rattus norvegicus) (UniProt P62483); test: KvBeta enzyme negative modulators, primary screen, biochemical, NADPH fluorescence (AID 622); details: recombinant KvBeta, 4-cyanobenzaldehyde reduction, at 10 µM, stronger effect = higher value;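 note: slope of raw intensity against log time taken from 70 to 1610 s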
Chain of Voltage-gated potassium channel subunit beta-2 (Rattus norvegicus) (P62483 whole entry, looked up): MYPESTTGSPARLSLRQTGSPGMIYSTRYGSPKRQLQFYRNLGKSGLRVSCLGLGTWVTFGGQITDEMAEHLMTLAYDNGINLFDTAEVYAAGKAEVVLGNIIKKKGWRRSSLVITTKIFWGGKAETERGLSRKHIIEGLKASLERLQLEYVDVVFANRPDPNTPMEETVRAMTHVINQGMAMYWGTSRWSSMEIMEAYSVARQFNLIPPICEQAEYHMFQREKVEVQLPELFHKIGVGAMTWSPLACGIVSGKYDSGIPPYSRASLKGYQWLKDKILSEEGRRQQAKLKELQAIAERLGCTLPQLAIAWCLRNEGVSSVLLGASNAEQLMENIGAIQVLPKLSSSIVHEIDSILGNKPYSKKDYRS

[2] = target: Voltage-gated potassium channel subunit beta-2 (Rattus norvegicus) (UniProt P62483); test: KvBeta positive modulators, primary screen, biochemical, NADPH fluorescence (AID 623;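 active = NADPH fluorescence slope more negative than the mean of all samples by about 3 SD, 99.7% confidence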;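 note: fluorescence intensity change per second fitted from 20 to 320 s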); details: Recombinant KvBeta, NADPH fluorescence decrease slope, 10 min; at 10 µM; stronger effect = lower value
[3] = target: Alpha-2C adrenergic receptor (Homo sapiens) (UniProt P18825); test: modulators of alpha2C/GIRK thallium flux, primary screen, cell-based, HEK293 alpha2C/GIRK1/2 (AID 624;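 active = fluorescence slope after compound addition differing from the mean of all screened samples at 99.7% confidence, in either direction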;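 note: slope of fluorescence ratio to pre-addition baseline per second over 15 to 24 s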); details: thallium flux BTC fluorescence, at 10 µM, actives lie on both sides
Chain of Alpha-2C adrenergic receptor (Homo sapiens) (P18825 whole entry, looked up): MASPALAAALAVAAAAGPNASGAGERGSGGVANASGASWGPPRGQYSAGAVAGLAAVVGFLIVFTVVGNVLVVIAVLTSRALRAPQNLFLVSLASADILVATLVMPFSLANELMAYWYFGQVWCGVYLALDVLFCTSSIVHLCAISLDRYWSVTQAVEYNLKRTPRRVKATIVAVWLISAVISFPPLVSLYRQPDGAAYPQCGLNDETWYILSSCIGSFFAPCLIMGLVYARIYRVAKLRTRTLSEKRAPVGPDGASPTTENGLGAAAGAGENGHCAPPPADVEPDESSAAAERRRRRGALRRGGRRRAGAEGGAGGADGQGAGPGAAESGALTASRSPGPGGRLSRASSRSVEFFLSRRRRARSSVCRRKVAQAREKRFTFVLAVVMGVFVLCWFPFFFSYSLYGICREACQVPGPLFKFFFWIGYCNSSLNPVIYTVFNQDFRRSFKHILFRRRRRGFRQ

[4] = inhibitors of larval lipid processing in zebrafish, primary screen, whole organism, PED6 fluorescence, gall bladder and intestine (AID 686;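 active = a full or partial loss of lipid-probe fluorescence in the fish gall bladder, intestine or both, judged by eye; inactive = no fluorescence loss, or compound toxic to the fish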;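 note: larvae 5 to 7 days old with five fish per well; signal comes from phospholipase A2 cleavage of quenched PED6 carried via bile; overnight exposure to compound and PED6 before scoring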); details: Zebrafish larvae PED6 lipid processing, fluorescence scoring; screened at 20 µM (by protocol)
[5] = inhibitors of Sendai virus-induced IRF3 signaling, primary screen, TLR/RLR signaling modifier project, cell-based, Sendai virus stimulus, luciferase, 10K MLSCN set (AID 602276;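 active = inhibition at or above 50% at 10 µM; inactive = inhibition below 50%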;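 note: firefly luciferase from ISG56 promoter only with Renilla not read in this screen; 0% = Sendai virus plus DMSO and 100% = medium plus DMSO without virus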); details: HEK293 RL24 IRF3 luciferase reporter, at 10 µM, stronger effect = higher value
[6] = inhibitors of poly I:C-induced TLR3 signaling, primary screen, cell-based, poly I:C stimulus, luciferase, 10K MLSCN set (AID 602277;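 active = inhibition of the reporter signal at or above 50%; inactive = inhibition below 50%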); details: HEK293-TLR3 RL24 IRF3 luciferase reporter, at 10 µM, stronger effect = higher value
[7] = inhibitors of mutant huntingtin aggregation, primary screen, imaging, exon1htt(103Q)mCFP cells, high-content imaging (AID 483;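 active = visual image review flags a hit and inhibition of aggregation exceeds 20%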;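 note: compound exposure lasted 3 days before fixation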;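 for nuclei count: percent of the per-plate median nuclei count of sample wells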); details: exon1htt(103Q)mCFP cell line, aggregate imaging, at 2 µM; inhibition of aggregation: stronger effect = higher value; nuclei count: measured here: cell count, toxicity
[8] = inhibitors of E-selectin induction by TNFa, primary screen, imaging, HUVEC, immunofluorescence, MLSMR starter and 10KST1 sets (AID 487;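 active = visually confirmed hit in the image check and inhibition above 20%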;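 for inhibition: signal is fraction of cell area covered by stained E-selectin grains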;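 for nuclei count: 100% = median nuclei count of all wells on the same plate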); details: HUVEC TNFalpha-induced E-selectin immunofluorescence imaging, at 2 µM; inhibition: stronger effect = higher value; nuclei count: measured here: cell number, toxicity
[9] = DUSP6 inhibitors restoring Erk phosphorylation by chemical complementation, primary imaging in DUSP6-transfected HeLa (AID 609;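 active = compounds giving at least 50% inhibition in the cell-based MKP-3 phosphatase rescue imaging test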;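 for inhibition: phospho-Erk level distribution per well compared with pooled transfected vehicle control wells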); details: HeLa MKP-3 transfected, phospho-Erk imaging KS statistic, at 10 µM, cells stimulated with TPA for 15 min
[10] = target: Dual specificity protein phosphatase 6 (Homo sapiens) (UniProt Q16828); test: as above; details: HeLa MKP-3 transfected, phospho-Erk imaging KS statistic; at 10 µM; stronger effect = higher value; cells stimulated with TPA for 15 min
Chain of Dual specificity protein phosphatase 6 (Homo sapiens) (Q16828 whole entry, looked up): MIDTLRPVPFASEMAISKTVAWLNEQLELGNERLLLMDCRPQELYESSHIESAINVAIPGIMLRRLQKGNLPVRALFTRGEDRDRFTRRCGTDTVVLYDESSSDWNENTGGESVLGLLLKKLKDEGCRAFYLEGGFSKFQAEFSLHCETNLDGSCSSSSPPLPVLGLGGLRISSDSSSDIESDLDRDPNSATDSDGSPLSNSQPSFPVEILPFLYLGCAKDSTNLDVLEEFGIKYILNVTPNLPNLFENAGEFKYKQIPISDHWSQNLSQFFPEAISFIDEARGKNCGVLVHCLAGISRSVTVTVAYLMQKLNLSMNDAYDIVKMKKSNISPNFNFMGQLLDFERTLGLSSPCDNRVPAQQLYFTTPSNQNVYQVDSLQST

[11] = target: Muscarinic acetylcholine receptor M4 (Homo sapiens) (UniProt P08173); test: compounds altering M4/GIRK thallium flux, either direction, primary screen, M4 allosteric agonist project, cell-based, HEK293 M4/GIRK, BTC-AM (AID 625;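 active = fluorescence slope after compound addition differing from the mean of all tested samples at 99.7% confidence, mostly higher but some lower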;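 note: thallium influx through GIRK channels coupled to M4 in HEK293 cells with BTC-AM dye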); details: at 10 µM, actives lie on both sides
Chain of Muscarinic acetylcholine receptor M4 (Homo sapiens) (P08173 whole entry, looked up): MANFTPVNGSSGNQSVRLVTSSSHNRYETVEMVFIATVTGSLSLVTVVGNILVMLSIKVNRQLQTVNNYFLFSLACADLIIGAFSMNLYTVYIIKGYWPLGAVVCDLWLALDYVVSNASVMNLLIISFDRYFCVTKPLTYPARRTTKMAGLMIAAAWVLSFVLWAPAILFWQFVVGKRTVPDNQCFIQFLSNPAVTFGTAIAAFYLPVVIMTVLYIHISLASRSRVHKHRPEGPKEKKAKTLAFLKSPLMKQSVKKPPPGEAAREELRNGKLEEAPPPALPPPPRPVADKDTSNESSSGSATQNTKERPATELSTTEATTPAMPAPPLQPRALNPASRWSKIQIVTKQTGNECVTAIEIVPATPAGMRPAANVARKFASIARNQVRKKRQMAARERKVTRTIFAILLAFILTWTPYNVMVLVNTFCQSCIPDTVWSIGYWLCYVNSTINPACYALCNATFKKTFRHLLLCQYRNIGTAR

[12] = inhibitors of Chlamydomonas gravitaxis, primary screen, whole organism, Chlamydomonas reinhardtii, WT vs cilia-less mutant, absorbance, 96-well (AID 463189;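 active = inhibition at or above 50% relative to wild type and mutant plate controls; inactive = inhibition below 50%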;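 note: 0% = wild type cc124 cells in DMSO and 100% = ciliumless bld1 mutant cells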); details: OD600 absorbance, 2 days, at 10 µM, stronger effect = higher value
[13] = measured here: cell density z-score
[14] = measured here: nuclear c-Myc green intensity z-score
[15] = measured here: nuclear pErk red intensity z-score, stronger effect = higher value

CCOC(=O)C1CCCN(C(=O)c2cc3c(-c4cccc(OC)c4)nn(C)c3s2)C1 (stereo not drawn)
inactive: fluorescence slope [1] -0.355 | NADPH fluorescence slope [2] -3.7e-05 | slope [3] 0.00666 | outcome [4] | inhibition [5] -33.2% | inhibition [6] 39.4%

Clc1ccc(-c2nnc3sc(-c4ccc(Br)o4)nn23)cc1
181%: nuclei count [8]
97.9%: nuclei count [7]
inactive: inhibition of aggregation [7] 10.6% | inhibition [8] -136% | fluorescence slope [1] -0.346 | NADPH fluorescence slope [2] 2.1e-05 | slope [3] 0.0087 | inhibition [5] 6.08% | inhibition [6] -13%

CCCN1Cc2cccc(C(=O)NCc3cccs3)c2C1=O
inactive: fluorescence slope [1] -0.393 | NADPH fluorescence slope [2] -4e-05 | slope [3] 0.00508 | outcome [4] | inhibition [5] 3.53% | inhibition [6] 2.96%

COc1ccc(CCN(C)CCCC(C#N)(c2ccc(OC)c(OC)c2)C(C)C)cc1OC (stereo not drawn)
-0.251: z-score [9, 14]
inactive: inhibition [8] -110% | inhibition [10] 12.4% | fluorescence slope [1] -0.461 | NADPH fluorescence slope [2] -2.2e-05 | inhibition [5] 2.16% | inhibition [6] 27%
114%: nuclei count [8]
-0.13: z-score [9, 13]
-0.441: z-score [9, 15]

CC1(C)CC(=O)C=C(NCCO)C1
-0.173: z-score [9, 14]
inactive: inhibition [8] -18.5% | inhibition [10] 20.8% | fluorescence slope [1] -0.395 | NADPH fluorescence slope [2] -5.8e-05 | fluorescence slope [11] 0.00557 | outcome [4] | inhibition [12] 40.3%
1.01: z-score [9, 13]
-0.675: z-score [9, 15]
146%: nuclei count [8]

COc1ccc(OC)c(C2=NOC(C(=O)Nc3c(C)n(C)n(-c4ccccc4)c3=O)C2)c1 (stereo not drawn)
inactive: fluorescence slope [1] -0.546 | NADPH fluorescence slope [2] -2.8e-05 | slope [3] 0.0073 | inhibition [5] -3.88% | inhibition [6] 17.6%

O=C(CSc1nc2c(sc3ccccc32)c(=O)n1Cc1ccco1)NCC1CCCO1 (stereo not drawn)
inactive: fluorescence slope [1] -0.58 | NADPH fluorescence slope [2] -4.5e-05 | fluorescence slope [11] 0.00708 | inhibition [5] 19.7% | inhibition [6] 20.3%

O=C(CN(Cc1ccco1)C(=O)CNS(=O)(=O)c1ccc(Cl)cc1)NCc1ccc(F)cc1
97.5%: nuclei count [7]
159%: nuclei count [8]
inactive: inhibition of aggregation [7] -10.4% | inhibition [8] -185% | fluorescence slope [1] -0.567 | NADPH fluorescence slope [2] -6.4e-06 | fluorescence slope [11] 0.00551 | inhibition [5] 22.1% | inhibition [6] 27.5%

CCCNC(=O)C1CN(S(=O)(=O)c2ccccc2)CCN1S(=O)(=O)c1ccccc1 (stereo not drawn)
inactive: fluorescence slope [1] -0.512 | NADPH fluorescence slope [2] -3.4e-05 | slope [3] 0.00614 | inhibition [5] 9.56% | inhibition [6] 19%

O=P(Cc1nnco1)(c1ccccc1)c1ccccc1
0.578: z-score [9, 13]
inactive: inhibition [8] 0.9% | inhibition [10] -3.98% | fluorescence slope [1] -0.431 | NADPH fluorescence slope [2] -5.1e-05 | fluorescence slope [11] 0.00527 | outcome [4] | inhibition [12] -3.84%
-1.79: z-score [9, 14]
176%: nuclei count [8]
0.749: z-score [9, 15]

O=C(C1CCN(S(=O)(=O)c2cnc[nH]2)CC1)N1CCN(c2ncccn2)CC1
inactive: fluorescence slope [1] -0.353 | NADPH fluorescence slope [2] -7e-05 | slope [3] 0.00534 | outcome [4] | inhibition [5] -35.5%
active: inhibition [6] 88.9%

Cc1ccccc1-c1nc(CS(=O)(=O)CC(=O)N(C)C2CCCCC2)c(C)o1
inactive: fluorescence slope [1] -0.49 | NADPH fluorescence slope [2] -3.4e-05 | slope [3] 0.00717 | inhibition [5] -5.9% | inhibition [6] -32.7%

CC(=O)N1CCc2cc(S(=O)(=O)NCCC(=O)NC3CCCc4ccccc43)ccc21 (stereo not drawn)
inactive: fluorescence slope [1] -0.388 | NADPH fluorescence slope [2] -4e-05 | slope [3] 0.00543 | outcome [4] | inhibition [5] -3.18% | inhibition [6] -2.7%

COc1ccc(CN2CC(C(=O)NCc3ccccn3)CC2=O)cc1 (stereo not drawn)
inactive: fluorescence slope [1] -0.582 | NADPH fluorescence slope [2] -2.5e-07 | fluorescence slope [11] 0.00691 | inhibition [5] 14.9% | inhibition [6] 23.4%

O=C(NCCC1=CCCCC1)C1CCN(S(=O)(=O)c2cccc3cccnc23)CC1
inactive: fluorescence slope [1] -0.494 | NADPH fluorescence slope [2] 2.4e-05 | slope [3] 0.00594 | inhibition [5] -7.21% | inhibition [6] -9.62%

O=C(Nc1cc(Cl)ccc1Cl)c1noc2c1CCCC2
inactive: fluorescence slope [1] -0.601 | NADPH fluorescence slope [2] -9e-06 | slope [3] 0.00618 | inhibition [5] -3.4% | inhibition [6] 26.6%

CCC(C)(NC(=O)c1ccc(=O)[nH]c1)C(=O)NC1CCCC1 (stereo not drawn)
inactive: fluorescence slope [1] -0.551 | NADPH fluorescence slope [2] -5e-05 | slope [3] 0.00548 | inhibition [5] 8% | inhibition [6] 24.2%

CN1[C@@H]2CC(OC(=O)[C@H](CO)c3ccccc3)C[C@H]1[C@@H]1O[C@@H]12 (stereo partly drawn)
inactive: inhibition [8] -56.4% | inhibition [10] 15.3% | fluorescence slope [1] -0.461 | NADPH fluorescence slope [2] -3e-05 | slope [3] 0.00551 | inhibition [5] 2.34% | inhibition [6] 25.9%
-0.245: z-score [9, 14]
129%: nuclei count [8]
-0.715: z-score [9, 15]
0.18: z-score [9, 13]

O=C1[C@@H]2C(c3ccccc3Cl)=NO[C@@H]2C(=O)N1Cc1ccccc1
inactive: inhibition of aggregation [7] -2.9% | inhibition [8] -238% | fluorescence slope [1] -0.328 | NADPH fluorescence slope [2] -5.7e-05 | slope [3] 0.00529 | inhibition [5] 9.22% | inhibition [6] 12.2%
213%: nuclei count [8]
90.6%: nuclei count [7]

Cc1ccc2oc(=O)c3cnn(CC(=O)N4CCCc5ccccc54)c3c2c1
inactive: fluorescence slope [1] -0.49 | NADPH fluorescence slope [2] 1.1e-05 | slope [3] 0.00798 | inhibition [5] 29.3% | inhibition [6] 19.2%

CCOC(=O)CNC(=O)C(Cc1ccccc1)NS(=O)(=O)c1ccc2c(c1)CCC(=O)N2 (stereo not drawn)
inactive: fluorescence slope [1] -0.438 | NADPH fluorescence slope [2] -0.000333 | fluorescence slope [11] 0.00524 | inhibition [5] 0.424% | inhibition [6] 15.6%

CCCNCC(O)COc1ccccc1C(=O)CCc1ccccc1 (stereo not drawn)
0.603: z-score [9, 15]
0.234: z-score [9, 14]
inactive: inhibition [8] -137% | inhibition [10] -4.44% | fluorescence slope [1] -0.521 | NADPH fluorescence slope [2] -4.9e-05 | slope [3] 0.00393 | inhibition [5] 9.47% | inhibition [6] 42.6%
129%: nuclei count [8]
-0.576: z-score [9, 13]

CN(C)CCOC(c1ccccc1)c1ccccc1 (tested in a mixture with another compound)
-0.839: z-score [9, 15]
0.00544: z-score [9, 14]
0.752: z-score [9, 13]
inactive: inhibition [8] -105% | inhibition [10] 13.3% | fluorescence slope [1] -0.486 | NADPH fluorescence slope [2] -8.1e-06 | slope [3] 0.00507 | inhibition [5] 23.9% | inhibition [6] 33.9%
131%: nuclei count [8]

O=C(Oc1oc(-c2ccco2)nc1C=Nc1ccccc1)c1ccoc1
0.106: z-score [9, 15]
inactive: inhibition [8] -72% | inhibition [10] 15.1% | fluorescence slope [1] -0.402 | NADPH fluorescence slope [2] -4.5e-05 | fluorescence slope [11] 0.00635 | outcome [4] | inhibition [12] 8.33%
1.16: z-score [9, 13]
165%: nuclei count [8]
-0.161: z-score [9, 14]

Cn1c(=O)[nH]c2cc3ccccc3cc21
inactive: fluorescence slope [1] -0.527 | NADPH fluorescence slope [2] -6.1e-05 | fluorescence slope [11] 0.00589 | inhibition [5] 4.54% | inhibition [6] 5.31%

CN(C)CCOC(c1ccccc1)c1ccccc1
124%: nuclei count [8]
0.456: z-score [9, 14]
inactive: inhibition [8] -7% | inhibition [10] 5.42% | fluorescence slope [1] -0.465 | NADPH fluorescence slope [2] -4.4e-05 | slope [3] 0.00555 | inhibition [5] 11.6% | inhibition [6] 38.5%
-0.686: z-score [9, 13]
0.78: z-score [9, 15]

Cn1c(=O)oc2cc(S(=O)(=O)NCCC(=O)N3CCc4ccccc4C3)ccc21
inactive: fluorescence slope [1] -0.514 | NADPH fluorescence slope [2] -9.1e-05 | slope [3] 0.00621 | inhibition [5] 13.9% | inhibition [6] 18.7%

CC(C)(C)C1CCc2onc(C(=O)Nc3cnn(Cc4ccc(F)cc4)c3)c2C1 (stereo not drawn)
inactive: fluorescence slope [1] -0.58 | NADPH fluorescence slope [2] 1.6e-05 | fluorescence slope [11] 0.00687 | inhibition [5] 12% | inhibition [6] 19.7%

CC1(C)CC(=O)C(C=N)=C(O)C1
169%: nuclei count [8]
inactive: inhibition [8] -29.4% | inhibition [10] -3.98% | fluorescence slope [1] -0.384 | NADPH fluorescence slope [2] -3.8e-05 | fluorescence slope [11] 0.00587 | outcome [4] | inhibition [12] 3.24%
-0.419: z-score [9, 13]
0.177: z-score [9, 15]
-0.908: z-score [9, 14]

CCOC(=O)C1CCCN(c2cc(=O)n(Cc3ccc(F)cc3)c(=O)[nH]2)C1 (stereo not drawn)
inactive: fluorescence slope [1] -0.387 | NADPH fluorescence slope [2] -1.6e-05 | fluorescence slope [11] 0.0077 | inhibition [5] 11.9% | inhibition [6] 19.7%

CC(C)CCNC(=O)NC(=O)CSc1nnc(COc2ccccc2Cl)o1
inactive: inhibition of aggregation [7] 13.9% | inhibition [8] -53.1% | fluorescence slope [1] -0.513 | NADPH fluorescence slope [2] -7.7e-06 | fluorescence slope [11] 0.00525 | inhibition [5] 9.99% | inhibition [6] 21%
126%: nuclei count [8]
98.5%: nuclei count [7]

CCOc1ccc2[nH]c(C)cc(=O)c2c1
inactive: fluorescence slope [1] -0.554 | NADPH fluorescence slope [2] 1.5e-05 | slope [3] 0.00617 | inhibition [5] -6.31% | inhibition [6] 16%
